Where “and” joins values, the source holds several entries; their conditions need not be identical. Equal entries are not always repeated. Inconclusive results are not listed. Calls of active or inactive are those of the source. Rule for the calls: active = hit-call score of the fitted dose curve at least 0.9, where 1 is the maximum; inconclusive = response in the unintended direction; inactive = score below 0.9.
biological target: Norway rat Vesicular Monoamine Transporter (VMAT2), neurotransmitter transporter, Slc18a2 (gene 25549) (UniProt Q01827); assay: NVS_TR_rVMAT2: NovaScreen (NVS) Transporter Assay for Norway rat Vesicular Monoamine Transporter (VMAT2), neurotransmitter transporter (AID 2283376);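 note: actives lower the bound radioligand signal below the DMSO level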
Sequence (Q01827 whole entry, looked up): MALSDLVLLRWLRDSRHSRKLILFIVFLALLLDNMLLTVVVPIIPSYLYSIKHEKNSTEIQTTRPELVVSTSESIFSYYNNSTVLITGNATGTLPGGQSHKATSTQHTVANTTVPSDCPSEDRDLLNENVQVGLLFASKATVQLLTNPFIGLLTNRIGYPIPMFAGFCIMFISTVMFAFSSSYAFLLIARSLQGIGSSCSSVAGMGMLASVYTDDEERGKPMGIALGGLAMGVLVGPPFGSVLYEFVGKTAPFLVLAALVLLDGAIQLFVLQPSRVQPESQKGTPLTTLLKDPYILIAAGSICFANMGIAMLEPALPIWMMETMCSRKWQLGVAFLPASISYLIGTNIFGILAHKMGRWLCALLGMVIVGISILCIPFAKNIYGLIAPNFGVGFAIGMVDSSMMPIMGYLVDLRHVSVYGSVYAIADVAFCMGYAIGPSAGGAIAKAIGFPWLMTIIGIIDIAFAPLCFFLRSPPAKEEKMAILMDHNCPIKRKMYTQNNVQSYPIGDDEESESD
Procedure: NVS_TR_rVMAT2 is a biochemical, single-readout assay that uses extracted gene-proteins from Rat forebrain in a tissue-based cell-free assay. Measurements were taken 1 hour after chemical dosing in a 96-well plate.NVS_TR_rVMAT2 is one of one assay component(s) measured or calculated from the NVS_TR_rVMAT2 assay. It is designed to make measurements of radioligand binding, a form of binding reporter, as detected with scintillation counting signals by Filter-based radiodetection technology.Data from the assay component NVS_TR_rVMAT2 was analyzed into 1 assay endpoint. This assay endpoint, NVS_TR_rVMAT2, was analyzed in the positive analysis fitting direction relative to DMSO as the negative control and baseline of activity. Using a type of binding reporter, loss-of-signal activity can be used to understand changes in the binding as they relate to the gene Slc18a2. Furthermore, this assay endpoint can be referred to as a primary readout, because the performed assay has only produced 1 assay endpoint. To generalize the intended target to other relatable targets, this assay endpoint is annotated to the transporter intended target family, where the subfamily is vesicular transporter.
Binding assays used specific radioligands (tritiated, iodinated) with non-radioactive competitive displacement ligands in agonist or antagonist protocols (as indicated) and various reference compounds and inhibitors to titrate specific binding to receptors and transporters. Most enzyme assays (CYPs, kinases, phosphatases, proteases, HDACs) used recombinant protein and specific substrates (fluorescence mostly, some colorimetric and radioactive) and inhibitors, followed by a biochemical separation of substrate and product. All assays for the biochemical HTS were initially run in duplicate at a single concentration (10 uM for CYP450 assays and 25 uM for all others). […] Each assay was run with positive and negative controls, and concurrent controls on every plate. The follow-up (secondary) screen tested active chemical-pairs in concentration series, as well as a few additional assays not tested in the primary screen, some selected negative inactives, and several cases re-run in the concentration series for confirmatory purposes.

Row | Structure (SMILES) | outcome | AC50
1 | CCN(CC)c1ccc(N=Nc2ccccc2)cc1 | inactive | –
2 | Oc1ccc(C(c2ccc(O)cc2)C(Cl)(Cl)Cl)cc1 | – | 7.63 µM (active)
3 | CC(C)CCCCCCOC(=O)c1ccc(C(=O)OCCCCCCC(C)C)c(C(=O)OCCCCCCC(C)C)c1 | inactive | –
4 | O=C(OC[C@H]1O[C@@H](OC(=O)c2cc(O)c(O)c(OC(=O)c3cc(O)c(O)c(O)c3)c2)[C@H](OC(=O)c2cc(O)c(O)c(OC(=O)c3cc(O)c(O)c(O)c3)c2)[C@@H](OC(=O)c2cc(O)c(O)c(OC(=O)c3cc(O)c(O)c(O)c3)c2)[C@@H]1OC(=O)c1cc(O)c(O)c(OC(=O)c2cc(O)c(O)c(O)c2)c1)c1cc(O)c(O)c(OC(=O)c2cc(O)c(O)c(O)c2)c1 | inactive | –
5 | CS(=O)(=O)c1ccc(C2=C(c3ccccc3)C(=O)OC2)cc1 | – | 12.5 µM (active)
6 | COC(=O)c1ccc(C(=O)OC)cc1 | inactive | –
7 | c1ccc(-c2nc3ccccc3[nH]2)cc1 | – | 6.56 µM (active)
8 | CCOC(=O)O[C@H](C)OC(=O)c1ccc2c(c1)cc(C(=O)NC1CCN(C(C)C)CC1)n2Cc1cc(-c2ccc(Cl)s2)on1 | – | 5.06 µM (active)
9 | c1ccc2c(c1)ccc1ccccc12 | inactive | –
10 | COCCOc1cc2cc(C(=O)NC3CCN(C(C)C)CC3)n(CC(=O)Nc3ccc(Cl)cn3)c2cn1 | inactive | –
11 | Cc1cc(F)ccc1-c1cc(N2CC[C@@H](O)[C@H]2CO)ncc1N(C)C(=O)C(C)(C)c1cc(C(F)(F)F)cc(C(F)(F)F)c1 | – | 11.7 µM (active)
12 | N=C(N)c1ccc(OCCCCCOc2ccc(C(=N)N)cc2)cc1 | – | 5.98 µM (active)
13 | CCOCN(C(=O)CS(=O)(=O)O)c1c(C)cccc1CC | inactive | –
14 | [Cl][Dy]([Cl])[Cl] | inactive | –
15 | CCCCCCCCCCCCCCCCCC(=O)OCC(CC)CCCC (stereo not given) | inactive | –
16 | Nc1ccc2c(c1)C(=O)c1ccccc1C2=O | inactive | –
17 | COc1ccc(-n2nc(C(F)F)cc2-c2ccc(S(C)=O)cc2)cc1 (stereo not given) | – | 4.96 µM (active)
18 | O=[N+]([O-])c1ccccc1Cl | inactive | –
19 | CC(C)(c1ccc(O)cc1)c1ccc(O)cc1 | – | 12.5 µM (active) [middle of 4 runs]
20 | CCC(=C(c1ccc(O)cc1)c1ccc(OCCN(C)C)cc1)c1ccccc1 | – | 0.626 µM (active)

Row | Structure (SMILES) | outcome | AC50
21 | CCN(CC)c1ccc(C=O)c(O)c1 | inactive | –
22 | O=Cc1ccccc1C=O | inactive | –
23 | C/C=C\C/C=C/CCCCCCCCOC(C)=O | inactive | –
24 | O=C(NO)C1(NS(=O)(=O)c2ccc(Oc3ccc(F)cc3)cc2)CCOCC1 | inactive | –
25 | N#CCCCCC#N | inactive | –
26 | CO[C@H]1/C=C/O[C@@]2(C)Oc3c(C)c(O)c4c(O)c(c(/C=N/N5CCN(C)CC5)c(O)c4c3C2=O)NC(=O)/C(C)=C\C=C\[C@H](C)[C@H](O)[C@@H](C)[C@@H](O)[C@@H](C)[C@H](OC(C)=O)[C@@H]1C | inactive | –
27 | NNC(=O)c1ccncc1 | inactive | –
28 | Clc1ccc(Nc2nnc(Cc3ccncc3)c3ccccc23)cc1 | – | 7.04 µM (active)
29 | CC(C)(C)CC(C)(C)c1ccc(OCCOCC[N+](C)(C)Cc2ccccc2)cc1 | inactive | –
30 | CCCOc1sc(C(=O)N2CCC(c3cc(CN)ccc3F)CC2)c(C)c1Br | – | 2.89 µM (active)
31 | Nc1ccc(Oc2cccc(Oc3ccc(N)cc3)c2)cc1 | inactive | –
32 | O=C1c2ccccc2C(=O)N1CCc1noc(-c2ccc(CN3CCCCCC3)s2)n1 | – | 2.87 µM (active)
33 | CC(=N[Si](C)(C)C)O[Si](C)(C)C | inactive | –
34 | CCOC(=O)C1=NN(c2ccc(Cl)cc2Cl)C(C)(C(=O)OCC)C1 (stereo not given) | – | 15.5 µM (active)
35 | Clc1nc(Cl)c(Cl)c(Cl)c1Cl | inactive | –
36 | O=C(c1ccc(OCCN2CCCCC2)cc1)c1c(-c2ccc(O)cc2)sc2cc(O)ccc12 | – | 0.563 µM (active)
37 | C[Si]1(C)O[Si](C)(C)O[Si](C)(C)O[Si](C)(C)O1 | inactive | –
38 | Oc1ccc(/C=C/c2cc(O)cc(O)c2)cc1 | – | 21 µM (active)
39 | CC/C(=C(/CC)c1ccc(O)cc1)c1ccc(O)cc1 | – | 12 µM (active) and 14.7 µM (active) and 20.5 µM (active)
40 | Cc1ccc(O)c(C(C)(C)C)c1 | inactive | –

Reference: PubChem BioAssay (EPA / NIEHS)
